In the supplement of paper PMC3342239:
Where a name gives a salt, the structure may show the parent alone.

test system: Saccharomyces cerevisiae; assay: fraction of cells in G1 phase (DNA content, flow cytometry); higher = more cells with unreplicated DNA (G1 delay); details: temperature: 30 C; YPD; JTY2953 pdr5 snq2 (sensitized); drug added to: cultures diluted from stationary phase; 6-7 h
Summary of the method: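 S. cerevisiae grown in YPD at 30°C was exposed to library drugs. In one setup, overnight sensitized JTY2953 cultures were diluted 1∶200, given a final 20 µg/ml and fixed after 6–7 h, while other runs dosed dividing JTY2953 with fixation 6 h later or BY4741 with fixation 4.33 h later. Cells were ethanol-fixed, stained with SYTOX Green and analysed by flow cytometry at 10,000 events. The G1 fraction is the area of the Dean-Jett-Fox G1 peak divided by the summed G1 and G2/M areas.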

Structure (SMILES)	fraction of cells in G1 phase
CN1CCC[C@@H]1CCO[C@](C)(c1ccccc1)c1ccc(Cl)cc1 [Clemastine fumarate] (58.1564 µM)	0.66
Clc1ccc(CO/N=C(\Cn2ccnc2)c2ccc(Cl)cc2Cl)c(Cl)c1 [Oxiconazole nitrate] (46.6053 µM)	0.853
COc1c(N2CCNC(C)C2)c(F)cc2c(=O)c(C(=O)O)cn(C3CC3)c12 (stereo unspecified) [Gatifloxacin] (53.276 µM)	0.335
CC(CN1c2ccccc2Sc2ccccc21)N(C)C (stereo unspecified) [Promethazine HCl] (70.317 µM)	0.204
CN1CCN(CCCN2c3ccccc3Sc3ccc(C(F)(F)F)cc32)CC1 [Trifluoperazine 2HCl] (41.632 µM)	0.873
Cc1ccc(C)c(OCCCC(C)(C)C(=O)O)c1 [Gemfibrozil] (79.8911 µM)	0.611
CN(C)CCOc1ccc(/C(=C(/CCCl)c2ccccc2)c2ccccc2)cc1 [Toremifene] (49.2645 µM)	0.901
Cc1ccc(-c2cc(C(F)(F)F)nn2-c2ccc(S(N)(=O)=O)cc2)cc1 [Celecoxib] (52.4412 µM)	0.863
Clc1ccc(C(Cn2ccnc2)OCc2csc3c(Cl)cccc23)c(Cl)c1 (stereo unspecified) [Sertaconazole] (45.6852 µM)	0.869
C[C@@H]1CN(c2c(F)c(N)c3c(=O)c(C(=O)O)cn(C4CC4)c3c2F)C[C@H](C)N1 [Sparfloxacin] (50.9672 µM)	0.366
O=C1NCN(c2ccccc2)C12CCN(CCCC(c1ccc(F)cc1)c1ccc(F)cc1)CC2 [Fluspirilene] (42.0533 µM)	0.865
